Results: publication PMC7862700, “An all-to-all approach to the identification of sequence-specific readers for epigenetic DNA modifications on cytosine”

What was measured:
Test in all cases: DAPPL (digital affinity profiling via proximity ligation, sequencing); 10 mM Tris-HCl pH 7.5, 50 mM NaCl, 1 mM DTT, 4% glycerol, room temperature, 30 min; GST-TFs on glutathione beads, 16-mer random dsDNA library, 0.1% formaldehyde crosslink after washing; high values mean tight binding
Conditions in all cases: protein: recombinant; tags: N-terminal GST; dsDNA, one strand shown
FEV = target: T1, FEV (Homo sapiens, UniProt Q99581 1-238)
T1 sequence: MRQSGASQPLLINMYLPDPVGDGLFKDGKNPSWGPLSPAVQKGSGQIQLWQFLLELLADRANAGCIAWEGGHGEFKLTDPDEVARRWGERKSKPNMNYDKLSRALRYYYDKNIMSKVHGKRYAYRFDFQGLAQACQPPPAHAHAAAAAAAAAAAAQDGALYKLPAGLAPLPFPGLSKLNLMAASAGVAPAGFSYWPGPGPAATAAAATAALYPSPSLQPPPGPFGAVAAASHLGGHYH
Procedure, shortened: (§1)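 The binding signal reported is, for every hexamer, its read frequency for a factor over its read frequency for the tag-only sample. Reads came from pools of yeast-expressed, GST-fused human transcription factors on glutathione beads, barcoded with DNA and mixed with that sample, which were incubated with 200 nmole of a random double-stranded 16-mer DNA library in Tris/NaCl/DTT/glycerol buffer at room temperature for 30 min. After washing, the pools were crosslinked with 0.1% formaldehyde, proximity-ligated with BsaI/T4 ligase for 1 h at 37 °C, PCR-amplified and sequenced on an Illumina NextSeq500.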

ETV5 = ETV5 (Homo sapiens, UniProt P41161 1-510)
Chain of ETV5 (P41161 whole entry): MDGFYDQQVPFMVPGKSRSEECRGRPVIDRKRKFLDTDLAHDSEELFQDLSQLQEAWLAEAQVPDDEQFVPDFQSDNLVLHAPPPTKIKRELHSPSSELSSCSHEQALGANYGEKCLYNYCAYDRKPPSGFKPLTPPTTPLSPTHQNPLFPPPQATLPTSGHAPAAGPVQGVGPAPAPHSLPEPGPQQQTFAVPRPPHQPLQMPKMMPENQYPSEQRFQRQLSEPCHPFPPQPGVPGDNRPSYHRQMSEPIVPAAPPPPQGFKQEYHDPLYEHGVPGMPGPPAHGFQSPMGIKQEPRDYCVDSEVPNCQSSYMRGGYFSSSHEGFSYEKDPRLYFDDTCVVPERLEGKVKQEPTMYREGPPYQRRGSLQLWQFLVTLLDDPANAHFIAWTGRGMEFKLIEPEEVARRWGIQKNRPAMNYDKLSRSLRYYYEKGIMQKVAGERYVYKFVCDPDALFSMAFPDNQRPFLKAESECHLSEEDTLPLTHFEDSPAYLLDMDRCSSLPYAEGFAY
Procedure, shortened: as §1

SPIC = target: T2, SPIC (Homo sapiens, UniProt Q8N5J4 1-248)
T2 sequence: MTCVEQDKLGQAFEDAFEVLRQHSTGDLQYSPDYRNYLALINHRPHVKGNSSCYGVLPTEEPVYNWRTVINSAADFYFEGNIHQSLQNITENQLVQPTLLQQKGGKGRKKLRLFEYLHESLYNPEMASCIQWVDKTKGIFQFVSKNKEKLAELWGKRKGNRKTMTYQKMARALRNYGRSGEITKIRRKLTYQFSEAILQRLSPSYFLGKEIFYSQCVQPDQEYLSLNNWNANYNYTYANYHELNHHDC
Procedure, shortened: as §1

ELF4 = ELF4 (Homo sapiens, UniProt Q99607 1-663)
Chain of ELF4 (Q99607 whole entry): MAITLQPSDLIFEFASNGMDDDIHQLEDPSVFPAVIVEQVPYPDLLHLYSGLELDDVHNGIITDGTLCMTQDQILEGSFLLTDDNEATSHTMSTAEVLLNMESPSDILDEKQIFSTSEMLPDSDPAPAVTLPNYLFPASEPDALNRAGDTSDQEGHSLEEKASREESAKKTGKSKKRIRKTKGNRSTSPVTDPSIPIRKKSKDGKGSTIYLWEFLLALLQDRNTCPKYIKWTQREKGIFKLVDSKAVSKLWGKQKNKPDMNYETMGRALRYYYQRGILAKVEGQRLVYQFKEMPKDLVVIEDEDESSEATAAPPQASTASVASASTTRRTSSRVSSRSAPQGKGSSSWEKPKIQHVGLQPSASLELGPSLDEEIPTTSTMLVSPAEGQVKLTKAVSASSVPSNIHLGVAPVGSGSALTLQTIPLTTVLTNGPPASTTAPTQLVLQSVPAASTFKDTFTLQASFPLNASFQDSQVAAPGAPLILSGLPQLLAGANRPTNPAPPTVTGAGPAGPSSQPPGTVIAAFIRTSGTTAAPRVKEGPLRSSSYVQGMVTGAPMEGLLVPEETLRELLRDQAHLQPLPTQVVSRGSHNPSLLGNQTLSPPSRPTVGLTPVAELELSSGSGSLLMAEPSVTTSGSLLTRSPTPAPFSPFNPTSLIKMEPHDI
Procedure, shortened: as §1

ELK4 = target: T3, ELK4 (Homo sapiens, UniProt P28324-2 1-405)
T3 sequence: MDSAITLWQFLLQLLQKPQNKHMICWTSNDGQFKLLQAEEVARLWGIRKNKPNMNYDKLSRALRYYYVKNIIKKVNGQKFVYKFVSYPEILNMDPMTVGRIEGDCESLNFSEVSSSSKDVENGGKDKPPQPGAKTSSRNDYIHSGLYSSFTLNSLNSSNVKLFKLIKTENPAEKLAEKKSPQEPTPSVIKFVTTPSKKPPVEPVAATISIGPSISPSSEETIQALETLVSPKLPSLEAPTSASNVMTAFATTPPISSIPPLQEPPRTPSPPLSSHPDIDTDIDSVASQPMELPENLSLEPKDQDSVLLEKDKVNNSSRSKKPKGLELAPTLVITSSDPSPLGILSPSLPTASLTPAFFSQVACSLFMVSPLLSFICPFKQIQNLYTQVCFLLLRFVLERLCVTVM
Procedure, shortened: as §1

ETV2 = target: T4, ETV2 (Homo sapiens, UniProt O00321 1-342)
T4 sequence: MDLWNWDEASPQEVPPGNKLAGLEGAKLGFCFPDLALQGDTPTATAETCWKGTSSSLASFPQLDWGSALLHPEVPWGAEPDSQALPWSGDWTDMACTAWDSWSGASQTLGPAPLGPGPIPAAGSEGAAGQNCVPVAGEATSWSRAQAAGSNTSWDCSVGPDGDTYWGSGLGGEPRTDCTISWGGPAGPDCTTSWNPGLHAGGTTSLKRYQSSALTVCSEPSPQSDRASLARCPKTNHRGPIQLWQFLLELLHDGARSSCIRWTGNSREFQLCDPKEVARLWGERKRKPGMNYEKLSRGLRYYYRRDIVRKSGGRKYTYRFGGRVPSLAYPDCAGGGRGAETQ
Procedure, shortened: as §1

ELF3 = target: T5, ELF3 (Homo sapiens, UniProt P78545 1-371)
T5 sequence: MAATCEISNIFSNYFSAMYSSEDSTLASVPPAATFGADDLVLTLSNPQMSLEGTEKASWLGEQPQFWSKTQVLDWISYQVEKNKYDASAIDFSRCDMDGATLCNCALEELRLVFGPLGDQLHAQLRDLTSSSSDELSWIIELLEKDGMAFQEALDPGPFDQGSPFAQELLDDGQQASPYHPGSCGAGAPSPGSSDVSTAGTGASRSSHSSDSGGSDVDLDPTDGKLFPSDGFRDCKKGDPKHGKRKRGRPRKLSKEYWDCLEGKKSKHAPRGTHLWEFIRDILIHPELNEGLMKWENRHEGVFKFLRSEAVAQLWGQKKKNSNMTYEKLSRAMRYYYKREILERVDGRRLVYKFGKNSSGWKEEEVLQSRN
Procedure, shortened: as §1

ETV1 = ETV1 (Homo sapiens, UniProt P50549 1-477)
Chain of ETV1 (P50549 whole entry): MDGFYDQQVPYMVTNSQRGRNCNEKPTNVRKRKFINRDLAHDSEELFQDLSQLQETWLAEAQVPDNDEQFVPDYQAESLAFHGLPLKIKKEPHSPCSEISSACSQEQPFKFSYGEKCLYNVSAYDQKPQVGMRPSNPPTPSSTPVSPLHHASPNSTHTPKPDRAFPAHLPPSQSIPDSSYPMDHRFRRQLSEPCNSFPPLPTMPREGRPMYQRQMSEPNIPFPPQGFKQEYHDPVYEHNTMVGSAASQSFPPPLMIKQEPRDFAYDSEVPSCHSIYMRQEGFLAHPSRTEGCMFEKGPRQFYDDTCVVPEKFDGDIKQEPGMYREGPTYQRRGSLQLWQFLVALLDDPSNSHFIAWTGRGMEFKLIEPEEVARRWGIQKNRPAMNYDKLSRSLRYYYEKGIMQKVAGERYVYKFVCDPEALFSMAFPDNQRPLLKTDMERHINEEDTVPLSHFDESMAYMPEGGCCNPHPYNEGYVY
Procedure, shortened: as §1

ERF = target: T6, ERF (Homo sapiens, UniProt P50548 1-548)
T6 sequence: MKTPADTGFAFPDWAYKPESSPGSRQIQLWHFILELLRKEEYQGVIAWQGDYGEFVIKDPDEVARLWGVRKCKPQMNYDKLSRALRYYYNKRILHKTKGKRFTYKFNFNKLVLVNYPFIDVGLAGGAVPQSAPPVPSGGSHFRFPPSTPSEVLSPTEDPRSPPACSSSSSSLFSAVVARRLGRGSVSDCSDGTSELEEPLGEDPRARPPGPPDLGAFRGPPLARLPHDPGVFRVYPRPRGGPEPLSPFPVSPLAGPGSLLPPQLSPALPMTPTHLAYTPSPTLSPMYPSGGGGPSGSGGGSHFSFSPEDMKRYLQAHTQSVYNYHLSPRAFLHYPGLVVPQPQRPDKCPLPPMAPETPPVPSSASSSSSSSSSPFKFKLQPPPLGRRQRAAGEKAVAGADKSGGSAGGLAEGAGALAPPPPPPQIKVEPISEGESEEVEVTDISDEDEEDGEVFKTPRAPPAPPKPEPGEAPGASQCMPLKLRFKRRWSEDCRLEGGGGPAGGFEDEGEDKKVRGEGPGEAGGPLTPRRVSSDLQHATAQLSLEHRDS
Procedure, shortened: as §1

ETV3L = target: T7, ETV3L (Homo sapiens, UniProt Q6ZN32 1-361)
T7 sequence: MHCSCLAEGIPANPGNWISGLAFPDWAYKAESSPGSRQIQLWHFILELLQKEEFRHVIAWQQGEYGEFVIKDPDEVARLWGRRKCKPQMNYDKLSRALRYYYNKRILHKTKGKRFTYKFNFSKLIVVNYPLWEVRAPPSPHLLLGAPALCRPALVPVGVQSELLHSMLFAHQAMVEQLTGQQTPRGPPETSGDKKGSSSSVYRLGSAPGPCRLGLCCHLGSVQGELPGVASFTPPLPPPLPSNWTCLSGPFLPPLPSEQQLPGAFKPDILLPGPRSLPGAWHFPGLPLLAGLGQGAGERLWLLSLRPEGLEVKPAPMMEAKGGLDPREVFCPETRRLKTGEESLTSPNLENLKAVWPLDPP
Procedure, shortened: as §1

ETS2 = target: T8, ETS2 (Homo sapiens, UniProt P15036 1-469)
T8 sequence: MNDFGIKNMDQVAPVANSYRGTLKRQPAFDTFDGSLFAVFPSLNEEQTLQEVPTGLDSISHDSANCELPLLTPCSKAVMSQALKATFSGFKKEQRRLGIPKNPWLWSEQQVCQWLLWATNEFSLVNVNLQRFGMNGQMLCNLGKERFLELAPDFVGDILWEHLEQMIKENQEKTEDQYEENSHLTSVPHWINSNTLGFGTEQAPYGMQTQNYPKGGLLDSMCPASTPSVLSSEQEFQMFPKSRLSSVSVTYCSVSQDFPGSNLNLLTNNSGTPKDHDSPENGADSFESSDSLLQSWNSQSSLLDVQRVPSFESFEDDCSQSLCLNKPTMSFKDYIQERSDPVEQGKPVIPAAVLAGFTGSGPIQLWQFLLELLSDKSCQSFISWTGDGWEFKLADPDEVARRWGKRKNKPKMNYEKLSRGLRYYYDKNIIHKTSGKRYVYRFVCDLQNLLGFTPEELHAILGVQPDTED
Procedure, shortened: as §1

SPDEF = target: T9, SPDEF (Homo sapiens, UniProt O95238 1-335)
T9 sequence: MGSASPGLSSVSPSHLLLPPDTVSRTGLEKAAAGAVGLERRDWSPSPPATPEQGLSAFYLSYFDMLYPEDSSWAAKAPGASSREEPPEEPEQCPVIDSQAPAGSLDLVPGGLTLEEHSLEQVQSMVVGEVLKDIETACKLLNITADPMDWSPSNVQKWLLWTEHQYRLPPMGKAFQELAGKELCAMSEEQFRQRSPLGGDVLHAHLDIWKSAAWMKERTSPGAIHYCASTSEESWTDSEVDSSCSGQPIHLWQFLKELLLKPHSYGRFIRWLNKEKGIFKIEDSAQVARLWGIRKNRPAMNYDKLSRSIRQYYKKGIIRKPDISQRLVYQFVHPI
Procedure, shortened: as §1

ETV7 = target: T10, ETV7 (Homo sapiens, UniProt Q9Y603 1-341)
T10 sequence: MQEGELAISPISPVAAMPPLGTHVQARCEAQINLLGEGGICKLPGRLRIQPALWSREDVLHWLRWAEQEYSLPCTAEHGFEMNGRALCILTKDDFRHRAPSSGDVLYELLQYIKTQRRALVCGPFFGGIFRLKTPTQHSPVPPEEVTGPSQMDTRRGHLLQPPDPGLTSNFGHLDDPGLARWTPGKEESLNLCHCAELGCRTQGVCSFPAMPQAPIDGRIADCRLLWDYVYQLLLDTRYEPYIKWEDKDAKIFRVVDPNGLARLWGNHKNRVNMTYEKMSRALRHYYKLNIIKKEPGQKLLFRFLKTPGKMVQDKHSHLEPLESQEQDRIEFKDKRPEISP
Procedure, shortened: as §1

ELF5 = target: T11, ELF5 (Homo sapiens, UniProt Q9UKW6-2 1-255)
T11 sequence: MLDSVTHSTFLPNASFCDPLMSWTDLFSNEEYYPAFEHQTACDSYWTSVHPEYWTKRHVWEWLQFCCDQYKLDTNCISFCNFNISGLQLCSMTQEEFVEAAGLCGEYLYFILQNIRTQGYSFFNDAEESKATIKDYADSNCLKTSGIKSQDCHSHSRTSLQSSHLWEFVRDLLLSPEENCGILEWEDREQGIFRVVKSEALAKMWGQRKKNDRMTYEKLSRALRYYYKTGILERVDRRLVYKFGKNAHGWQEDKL
Procedure, shortened: as §1

ETV3 = target: T12, ETV3 (Homo sapiens, UniProt P41162-2 1-143)
T12 sequence: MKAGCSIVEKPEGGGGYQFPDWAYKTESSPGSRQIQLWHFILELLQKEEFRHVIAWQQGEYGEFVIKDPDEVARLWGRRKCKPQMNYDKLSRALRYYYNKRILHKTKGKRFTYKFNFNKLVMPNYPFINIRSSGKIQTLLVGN
Procedure, shortened: as §1

ETV6 = ETV6 (Homo sapiens, UniProt P41212 1-452)
Chain of ETV6 (P41212 whole entry): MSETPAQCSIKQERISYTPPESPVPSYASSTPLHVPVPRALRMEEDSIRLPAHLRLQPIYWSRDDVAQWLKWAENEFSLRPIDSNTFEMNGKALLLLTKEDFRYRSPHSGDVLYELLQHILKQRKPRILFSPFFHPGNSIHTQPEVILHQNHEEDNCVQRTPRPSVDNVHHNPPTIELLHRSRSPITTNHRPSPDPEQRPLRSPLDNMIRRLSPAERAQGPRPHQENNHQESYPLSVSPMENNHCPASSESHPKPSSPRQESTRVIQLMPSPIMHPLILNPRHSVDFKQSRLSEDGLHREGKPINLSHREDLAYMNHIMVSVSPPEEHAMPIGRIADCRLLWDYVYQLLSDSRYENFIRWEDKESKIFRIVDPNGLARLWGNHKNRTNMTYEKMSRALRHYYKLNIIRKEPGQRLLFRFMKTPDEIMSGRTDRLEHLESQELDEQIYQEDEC
Procedure, shortened: as §1

Row | Sequence | binding signal (FEV) | binding signal (ETV5) | binding signal (SPIC) | binding signal (ELF4) | binding signal (ELK4) | binding signal (ETV2) | binding signal (ELF3) | binding signal (ETV1) | binding signal (ERF) | binding signal (ETV3L) | binding signal (ETS2) | binding signal (SPDEF) | binding signal (ETV7) | binding signal (ELF5) | binding signal (ETV3) | binding signal (ETV6)
1 | TGCGAC | 1.24 fold enrichment (6-mer frequency, TF over GST control) | 1.24 fold enrichment (6-mer frequency, TF over GST control) | 1.3 fold enrichment (6-mer frequency, TF over GST control) | 1.27 fold enrichment (6-mer frequency, TF over GST control) | 1.25 fold enrichment (6-mer frequency, TF over GST control) | 1.33 fold enrichment (6-mer frequency, TF over GST control) | 1.32 fold enrichment (6-mer frequency, TF over GST control) | 1.18 fold enrichment (6-mer frequency, TF over GST control) | 1.22 fold enrichment (6-mer frequency, TF over GST control) | 1.32 fold enrichment (6-mer frequency, TF over GST control) | 1.19 fold enrichment (6-mer frequency, TF over GST control) | 1.15 fold enrichment (6-mer frequency, TF over GST control) | 1.29 fold enrichment (6-mer frequency, TF over GST control) | 1.2 fold enrichment (6-mer frequency, TF over GST control) | 1.27 fold enrichment (6-mer frequency, TF over GST control) | 1.28 fold enrichment (6-mer frequency, TF over GST control)
2 | TCCGCG | 1.2 fold enrichment (6-mer frequency, TF over GST control) | 1.33 fold enrichment (6-mer frequency, TF over GST control) | 1.18 fold enrichment (6-mer frequency, TF over GST control) | 1.23 fold enrichment (6-mer frequency, TF over GST control) | 1.32 fold enrichment (6-mer frequency, TF over GST control) | 1.32 fold enrichment (6-mer frequency, TF over GST control) | 1.08 fold enrichment (6-mer frequency, TF over GST control) | 1.33 fold enrichment (6-mer frequency, TF over GST control) | 1.22 fold enrichment (6-mer frequency, TF over GST control) | 1.29 fold enrichment (6-mer frequency, TF over GST control) | 1.36 fold enrichment (6-mer frequency, TF over GST control) | 1.4 fold enrichment (6-mer frequency, TF over GST control) | 1.31 fold enrichment (6-mer frequency, TF over GST control) | 1.55 fold enrichment (6-mer frequency, TF over GST control) | 1.37 fold enrichment (6-mer frequency, TF over GST control) | 1.25 fold enrichment (6-mer frequency, TF over GST control)
